This is a sample that favours compounds with a hit; in the whole collection about 2.8% have one here.
MsrA act – bovine MsrA enzyme activators, primary screen, biochemical, absorbance, HTS; Methionine sulfoxide reductase A (Bos taurus); purified bovine MsrA, absorbance read-out; activation, % at 10.6 µM; 360,000 tested, 0.3% active; AID 602163, 2012; in the data active = activation above about 7.5%;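 note: 0% = vehicle and 100% = reference activator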
MsrA inhibitor – bovine MsrA enzyme inhibitors, primary screen, biochemical, absorbance, HTS. Methionine sulfoxide reductase A (Bos taurus). purified bovine MsrA, absorbance read-out. inhibition, % at 15.5 µM. 360,000 tested, 0.75% active; in the data active = inhibition above about 4.5%;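 note: 0% = vehicle wells with enzyme and 100% = reference inhibitor wells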
sPLA2-III inh – human group III sPLA2 inhibitors, primary screen, biochemical, QFRET, BODIPY PC-A2 liposome substrate; 370,000 tested, 0.56% active; inhibition, % at 12.2 µM; QFRET BODIPY PC-A2 liposome hydrolysis, fluorescence; Group 3 secretory phospholipase A2 (Homo sapiens), Q9NZ20; AID 743126, 2013;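 active = inhibition above mean plus 3 SD of compounds lying within the high and low control bounds, cut at about 19% in these data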;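 note: 0% = median of test compound wells and 100% = no enzyme DMSO wells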
Target sequence (Q9NZ20 whole entry, looked up): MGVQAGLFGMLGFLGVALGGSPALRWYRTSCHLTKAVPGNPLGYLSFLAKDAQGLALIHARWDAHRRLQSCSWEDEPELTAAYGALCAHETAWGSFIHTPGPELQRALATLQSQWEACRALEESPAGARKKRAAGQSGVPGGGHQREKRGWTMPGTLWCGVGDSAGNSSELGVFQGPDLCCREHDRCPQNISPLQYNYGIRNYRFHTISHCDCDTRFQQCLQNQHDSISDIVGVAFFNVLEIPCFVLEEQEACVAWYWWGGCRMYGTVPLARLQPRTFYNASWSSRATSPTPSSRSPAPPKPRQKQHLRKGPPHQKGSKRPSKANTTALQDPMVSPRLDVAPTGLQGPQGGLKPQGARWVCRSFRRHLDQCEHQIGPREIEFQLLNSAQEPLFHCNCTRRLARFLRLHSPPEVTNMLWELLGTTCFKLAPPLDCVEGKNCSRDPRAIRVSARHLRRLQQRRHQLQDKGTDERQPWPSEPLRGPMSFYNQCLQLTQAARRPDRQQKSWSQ
rCAG binder – binders of r(CAG) RNA repeats, primary screen, biochemical, fluorescence; inhibition, % at 3 µM; 370,000 tested, 1.3% active; r(CAG) RNA repeat, TO-PRO-1 dye displacement fluorescence;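 active = inhibition above the plate cutoff, the mean of all test compounds on that plate plus 3 SD, cut at about 35% in these data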;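 note: 0% = DMSO alone and 100% = 100 µM mitoxantrone as full dye displacement; higher means more dye released from RNA so lower well fluorescence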
* hit, by the source's call; nt = not tested or not shown.

SMILES	MsrA act	MsrA inhibitor	sPLA2-III inh	rCAG binder
O=C(O)C1Nc2c(O)cc(Cl)c([N+](=O)[O-])c2C2C=CCC12 (configuration not stated)	-6.9	3.9	19.1	100.6*
FC(F)(F)c1cc(Cl)c2nc(-c3ccccc3)c(Cc3cccc(Cl)c3)n2c1	-0.8	-1.0	-4.9	41.5*
N#C/C(=C\c1ccc(OCc2ccc(Cl)cc2)cc1)C(=O)Nc1cccc(C(=O)O)c1	-0.5	0.4	1.4	2.3
COc1ccc(-c2[nH]ncc2CN2CCCC(C(=O)c3cccc(OC)c3)C2)cc1 (configuration not stated)	-3.7	0.7	-12.3	-4.2
CC(/C=N/n1c(COc2ccccc2)n[nH]c1=S)=C\c1ccccc1	0.3	0.3	-9.9	40.9*
CN(C)c1ccc(/C=C/c2ccc3c4ccccc4ccc3[n+]2-c2ccccc2)cc1	-8.7	0.1	43.8*	30.0
Cc1ccc(S(=O)(=O)N2CCCCC2)cc1NC(=O)Cn1cnc2c1c(=O)n(C)c(=O)n2C	-0.3	-0.9	-0.3	5.6
O=C(NC1CC1)C1CCN(C2CCN(C(=O)c3ccc4cccc(F)c4n3)CC2)CC1	-3.9	1.7	0.8	-4.4
Clc1nc(-c2ccccn2)nc2scc(-c3ccccc3)c12	-1.8	2.9	20.9*	-2.3
Cc1cccc(NC(=S)N=Nc2c(O)n(CN3CCOCC3)c3ccccc23)c1C	-1.6	1.6	22.6*	21.2
COc1ccc2ccccc2c1C1CC(=O)N2CN(C3CCCCC3)CSC2=C1C#N (configuration not stated)	-8.0	1.1	-17.3	39.1*
C#Cc1cccc(Nc2nc(NCc3ccccc3)nc3ccsc23)c1	-4.0	13.5*	-17.3	6.3
COc1ccc(S(=O)(=O)c2ccc(O)cc2)cc1	0.1	1.3	-11.6	7.3
Cc1ccc(-c2nc3cc(C)c(Br)c(C)n3c2Cc2cccc(Cl)c2)cc1	-5.0	nt	nt	nt
Cc1ccc(C(=O)NN=Cc2ccc3c(c2)OCO3)cc1	1.8	2.7	-3.3	2.9
Cc1ccc(Oc2ccc3c(c2)C(=O)N(c2ccc(S(=O)(=O)Nc4nccs4)cc2)C3=O)cc1	1.9	1.3	-10.4	61.1*
CCS(=O)(=O)N1CCN(c2ccc([N+](=O)[O-])c(NC(C)c3ccccc3)c2)CC1 (configuration not stated)	-3.9	7.3*	0.1	7.7
COc1cc(/C=C2\SC(=S)N(NS(=O)(=O)c3ccccc3)C2=O)ccc1O	-5.5	2.7	-2.9	18.8
COc1ccccc1Cn1c(C)c(C(=O)NCc2ccc3c(c2)OCCO3)sc1=O	-1.8	-0.5	-6.1	-0.6
CC1=C(C(=O)OCc2ccc3c(c2)OCO3)C(c2ccc(F)cc2)NC(=O)N1 (configuration not stated)	-1.0	0.7	6.0	-8.3
CC(=O)c1ccc(N2CCN(C(=O)C3CCN(S(=O)(=O)c4cccs4)CC3)CC2)cc1	-5.0	4.6*	2.5	11.0
CCCOc1ccc(N2C(=O)CC(SC(=NCC)NCC)C2=O)cc1 (configuration not stated)	-5.1	-0.3	-3.4	-0.1
CC(=O)N1CCN(c2ccc([N+](=O)[O-])cc2C#N)CC1	2.3	4.6*	3.6	-1.6
CC(/C=N/n1c(-c2ccncc2)n[nH]c1=S)=C\c1ccco1	-0.3	3.4	23.3*	21.4
Cc1c(C)c2c(OCC(=O)NCC(=O)NCC(=O)O)cc3c(c2oc1=O)CCC(C)(C)O3	-4.4	4.5*	-1.4	4.8
SMILES	MsrA act	MsrA inhibitor	sPLA2-III inh	rCAG binder
CCOC(=O)c1cccc(C2=CC(=O)CC(C)(C)C2)c1	-0.8	-0.3	-0.3	-2.9
COc1cc2c3c(c1OC)C(=O)CC3CCCC2 (configuration not stated)	-5.0	1.0	-4.3	3.3
O=C(COC(=O)/C=C/c1ccc(Br)o1)Nc1ccc2[nH]c(=O)[nH]c2c1	-5.2	-0.5	1.6	3.2
Cc1cc(C(F)(F)F)n2nc(-c3cnn(C)c3C(F)(F)F)cc2n1	7.7*	0.7	-0.4	-2.1
COCCNC(=O)C[C@H]1CC[C@H]2[C@@H](COc3ccc(NC(=O)Nc4cccc(F)c4)cc3C(=O)N2C)O1	nt	nt	-15.1	3.5
CN(C)c1ccc(/C=C/c2ccc3ccccc3[n+]2C)cc1	-0.2	1.0	19.5*	19.3
COc1ccc2cc(/C=N/NC(=O)CN(c3ccccc3C)S(=O)(=O)c3ccccc3)c(Cl)nc2c1	-4.4	-0.7	1.1	0.2
CCN(CC)Cc1cc(Nc2c3ccccc3nc3c4ccccc4n(C)c23)cc(CN(CC)CC)c1O	-6.1	2.2	21.3*	12.8
NC(c1ccc(F)c(F)c1)c1nc(-c2ccc3ccccc3c2)cs1 (configuration not stated)	-0.3	-0.2	-2.0	3.1
CCn1nc(C)cc1C(=O)Sc1cccc(Cl)c1	-5.1	0.4	14.1	42.0*
Cc1ccc2cc3cc(C(=O)NCCCN4CCCC4=O)oc3nc2c1	-4.9	4.6*	-2.7	-3.5
COc1cccc(/C=C2/C(=O)NN(c3ccc(F)cc3)C2=O)c1	-3.7	0.5	7.2	10.2
CC1(C)Cc2c(c(=S)nc(-c3ccccc3)n2CCN2CCOCC2)CO1	-4.3	4.6*	3.8	-1.7
CC(=O)Nc1nc(C)c(-c2csc(Nc3cccc(C(C)=O)c3)n2)s1	-1.8	4.6*	2.6	20.4
COc1cccc(C(=O)Nc2ccc3c(c2)OC[C@H](C)N(CCc2ccccc2)C[C@@H](C)[C@@H](OC)CN(C)C3=O)c1	nt	0.8	-5.1	6.0
Cc1cc(NS(C)(=O)=O)c(=O)n(Cc2cccc(F)c2)c1	0.0	0.1	22.6*	0.4
O=c1cc(O)c2sc(Nc3ccc(F)c(Cl)c3)nc2[nH]1	-2.1	2.1	-2.2	35.1*
COc1ccc(-c2ccc(CN3C(C)C(=O)N(Cc4cn(CCC5OCCO5)nn4)CCS3(=O)=O)cc2)cc1OC (configuration not stated)	-3.1	-0.3	-2.6	1.6
Clc1ccc(CNc2ncccn2)cc1	-2.0	0.7	16.6	-1.0
CN1CCc2cc3c(c4c2[C@H]1[C@H](O)c1ccccc1-4)OCO3	36.8*	-0.2	0.4	-1.9
CCOc1ccccc1-c1cc(C(=O)N/N=C/c2ccc3c(c2)OCO3)c2ccccc2n1	-2.8	-0.6	-0.6	2.3
Oc1ccc2c(c1)oc1cc(O)ccc12	-1.6	-0.3	-19.7	6.3
CN(Cc1ccccc1)C1=CC(=[N+]2CCCCC2)CC(C)(C)C1	-17.8	4.7*	0.5	1.0
COc1ccc(/C=N/NC(=S)NC2CCS(=O)(=O)C2)cc1OC (configuration not stated)	-5.7	6.0*	1.8	-4.3
Cc1cc2nc(-c3ccccc3)c(Cc3cccc(Cl)c3)n2c(C)c1Br	-6.0	1.0	-18.3	51.9*
Cc1ccc(-c2csc3ncnc(NS(=O)(=O)c4ccc(Cl)cc4)c23)cc1	-4.2	0.3	0.7	15.0
C=CCN1C(=O)/C(=C2/Sc3ccccc3N2CCCS(=O)(=O)O)SC1=S	-12.8	0.9	-22.4	84.7*
CC(Nc1cc(N2CCN(C(=O)C(C)(C)C)CC2)ccc1[N+](=O)[O-])c1ccccc1 (configuration not stated)	-2.3	10.7*	-6.8	-1.7

Compound activity (PubChem BioAssay)
